Results taken from PubChem BioAssay (NCATS).
Inconclusive results are not listed. The source made the active and inactive calls. Unless noted, calls come from the whole dose curve; as a rule, active = well fitted curve in the direction sought with a large enough effect; inconclusive = small, poorly fitted or top-dose-only effect, or another doubt; inactive = no such curve, though single readings can be large; an effect the other way counts as inactive or inconclusive.

How the values were obtained:
[1] = qHTS for compounds that reverse cellular toxicity of Amyloid beta (A-beta) peptide in yeast: LOPAC Validation Assay (AID 720559);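 note: plate controls were DMSO for no effect and equimolar ferric chloride plus clioquinol rescue for full effect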
Outline: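 Yeast cells expressing toxic A-beta were combined with pinned compounds in growth medium and incubated 48 hr at 30 C. Growth was read as absorbance at 600 nm and normalized to DMSO and to an equimolar FeCl3/clioquinol positive control.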

[2] = qHTS for Activators of Parkin Expression: LOPAC Validation Assay (NLuc Reporter) (AID 720572)
Outline: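 NLuc signal, read 10 min after reagent and following a prior FLuc read, is normalized to DMSO (0) and positive controls (100%). Cells: neuronal Parkin-promoter coincidence reporter line; compounds tested 7-point, 24 h, 37 C, 5% CO2.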

[3] = qHTS for Activators of Parkin Expression: LOPAC Validation Assay (FLuc Reporter) (AID 720573)
Outline: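 Neuronal cell line stably carrying FLuc/NLuc coincidence reporter under Parkin promoter; cells plated 24 h, then compounds added in 7-point dose response for 24 h at 37 C. FLuc luminescence read; normalized to DMSO and positive control (100%).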

[4] = biological target: T1, Hexokinase-4 (Homo sapiens) + Glucokinase regulatory protein (Homo sapiens) (UniProt P35557+Q14397); test: qHTS assay for inhibitors of recombinant human GCK-GKRP interaction: Diaphorase-coupled assay (AID 743205)
Outline: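 GST-GCK (10 nM) with FLAG-GKRP (10 nM), 5 mM glucose and 0.4 mM ATP in pH 7.6 Hepes; compounds preincubated 20 min with substrate. G6PDH/diaphorase coupling converts resazurin to resorufin, read kinetically (ex 525/em 590 nm) for 30 min.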

[5] = biological target: T1, Hexokinase-4 (Homo sapiens) + Glucokinase regulatory protein (Homo sapiens); test: qHTS assay for inhibitors of recombinant human GCK-GKRP interaction: ADP-Glo assay (AID 743206);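 note: plate controls were DMSO plus enzyme for no effect and no enzyme for full effect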
Outline: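 Pin-transferred compounds meet a 15 nM GST-GCK/15 nM FLAG-GKRP/2 uM S6P mix (dispense concentrations). ATP is then added to 0.4 mM final with 5 mM glucose, and the reaction runs 60 min at room temperature. ADP is quantified luminescently.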

[6] = biological target: T1, Hexokinase-4 (Homo sapiens) + Glucokinase regulatory protein (Homo sapiens); test: qHTS assay for inhibitors of recombinant human GCK-GKRP interaction: HTRF assay (AID 743207);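 note: 0% = DMSO with GCK present and -100% = DMSO wells lacking GCK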
Outline: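 GST-GCK and FLAG-GKRP (5 nM each) were combined with 2 uM S6P in pH 7.1 Hepes/MgCl2/KCl/DTT buffer, then compound and anti-FLAG XL665/anti-GST K antibodies were added. After 60 min at room temperature, HTRF 665/615 nm emission was read.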

[7] = qHTS Assay for Identifying Gametocytocidal Compounds (AID 743244); note: potency is the fitted concentration of half-maximal effect;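 for max response: % is set by controls: 0 for no effect and ±100 for the full control effect; actives lower the fluorescent signal which means gametocytes are killed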; conditions: P. falciparum 3D7 stage III-V gametocytes, alamarBlue, 72 h; max response: stronger effect = lower value
Outline: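 Using 20,000 stage III–V 3D7 gametocytes per well, compounds were incubated 72 h under 37 °C/5% CO2. Viability was then assessed by 24 h alamarBlue reduction, measured fluorometrically at 525/598 nm.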

[8] = qHTS assay for measurement of the activity of small molecule inhibitors on Zika virus induced Caspase-3 activity in human iPSC derived neural progenitor cells (hNPCs) (AID 1224857); note: % of control where 0% means no effect; nearly all actives have a fitted effect of over 65% in size
Outline: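 After overnight (16–20 h) culture at 350 cells/well, hNPCs get compound, then ZIKV 2 FFU/cell one hour later. Six hours on, Caspase-Glo 3/7 is added and luminescence measured.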

[9] = qHTS profiling for inhibitors of Plasmodium falciparum (3D7) proliferation (AID 743322; call rule not given here;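 note: infected erythrocytes exposed to compound for 72 h before lysis; 100% = DMSO vehicle wells and 0% = 0.29 µM artemisinin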); conditions: P. falciparum 3D7 proliferation; at 28.7 µM (top of the series)
Outline: (§1)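 Parasite DNA was quantified by SYBR Green I fluorescence (ex 485, em 535 nm) after overnight lysis in saponin/Triton buffer at room temperature. Cultures at 0.3% parasitemia and 2.5% hematocrit were first exposed to compound for 72 h at 37 C; signals were normalised to artemisinin (0.29 uM) and vehicle wells.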

[10] = qHTS profiling for inhibitors of Plasmodium falciparum (DD2) proliferation (AID 743323; call rule not given here); conditions: lower = more inhibition; at 28.7 µM (top of the series)
Outline: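 1536-well qHTS; infected RBCs 0.3% parasitemia/2.5% Hct final; cpd 72 h 37 C 5% CO2; lysis buffer + SYBR Green I, o/n RT dark; FI 485/535; norm. to 0.29 uM artemisinin and DMSO, plate-stack corrected.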

[11] = qHTS profiling for inhibitors of Plasmodium falciparum (HB3) proliferation (AID 743324); conditions: Plasmodium falciparum HB3 blood-stage proliferation; at 28.7 µM (top of the series);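 note: 100% = DMSO vehicle wells and 0% = artemisinin-treated control wells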
Outline: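 SYBR Green fluorescence (485 ex/535 em) of lysed cultures, incubated overnight at room temperature in the dark, quantifies parasite DNA. Infected erythrocytes at 0.3% parasitemia and 2.5% hematocrit were exposed 72 h; values normalized to DMSO and 0.29 uM artemisinin controls.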

[12] = qHTS profiling of the MIPE4 collection as inhibitors of Plasmodium falciparum (3D7) proliferation (AID 743344; call rule not given here;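 note: scaled between DMSO vehicle wells and 0.29 µM artemisinin as full inhibition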); conditions: P. falciparum 3D7 in erythrocytes, SYBR Green DNA fluorescence, 72 h; at 28.5 µM (top of the series)
Outline: as §1

[13] = qHTS profiling of the MIPE4 collection as inhibitors of Plasmodium falciparum (DD2) proliferation (AID 743345; call rule not given here); conditions: P. falciparum Dd2 in erythrocytes, SYBR Green DNA, 72 h; at 28.5 µM (top of the series)
Outline: as §1

[14] = qHTS profiling of the MIPE4 collection as inhibitors of Plasmodium falciparum (DD2) proliferation (Rep 2) (AID 743346; call rule not given here); conditions: P. falciparum Dd2 in erythrocytes, SYBR Green DNA, 72 h; at 28.5 µM (top of the series)
Outline: as §1

[15] = qHTS profiling of the MIPE4 collection as inhibitors of Plasmodium falciparum (HB3) proliferation (AID 743347; call rule not given here;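 note: plate controls were DMSO vehicle wells for no effect and artemisinin wells for full effect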); conditions: P. falciparum HB3 in erythrocytes, SYBR Green DNA, 72 h; at 28.5 µM (top of the series)
Outline: as §1

T1 sequence (P35557 whole entry, looked up): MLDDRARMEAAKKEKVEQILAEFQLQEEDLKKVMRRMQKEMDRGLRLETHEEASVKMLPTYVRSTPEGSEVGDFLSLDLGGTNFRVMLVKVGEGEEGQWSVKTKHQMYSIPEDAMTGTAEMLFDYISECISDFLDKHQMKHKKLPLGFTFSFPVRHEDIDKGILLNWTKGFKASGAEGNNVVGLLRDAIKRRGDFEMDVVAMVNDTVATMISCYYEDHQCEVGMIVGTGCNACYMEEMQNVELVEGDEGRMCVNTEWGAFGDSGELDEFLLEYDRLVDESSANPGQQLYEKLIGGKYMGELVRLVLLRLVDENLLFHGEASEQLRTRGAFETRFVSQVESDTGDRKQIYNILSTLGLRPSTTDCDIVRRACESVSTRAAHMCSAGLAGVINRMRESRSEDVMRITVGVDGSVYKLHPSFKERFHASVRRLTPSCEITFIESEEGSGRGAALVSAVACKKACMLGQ
T1 sequence (Q14397 whole entry, looked up): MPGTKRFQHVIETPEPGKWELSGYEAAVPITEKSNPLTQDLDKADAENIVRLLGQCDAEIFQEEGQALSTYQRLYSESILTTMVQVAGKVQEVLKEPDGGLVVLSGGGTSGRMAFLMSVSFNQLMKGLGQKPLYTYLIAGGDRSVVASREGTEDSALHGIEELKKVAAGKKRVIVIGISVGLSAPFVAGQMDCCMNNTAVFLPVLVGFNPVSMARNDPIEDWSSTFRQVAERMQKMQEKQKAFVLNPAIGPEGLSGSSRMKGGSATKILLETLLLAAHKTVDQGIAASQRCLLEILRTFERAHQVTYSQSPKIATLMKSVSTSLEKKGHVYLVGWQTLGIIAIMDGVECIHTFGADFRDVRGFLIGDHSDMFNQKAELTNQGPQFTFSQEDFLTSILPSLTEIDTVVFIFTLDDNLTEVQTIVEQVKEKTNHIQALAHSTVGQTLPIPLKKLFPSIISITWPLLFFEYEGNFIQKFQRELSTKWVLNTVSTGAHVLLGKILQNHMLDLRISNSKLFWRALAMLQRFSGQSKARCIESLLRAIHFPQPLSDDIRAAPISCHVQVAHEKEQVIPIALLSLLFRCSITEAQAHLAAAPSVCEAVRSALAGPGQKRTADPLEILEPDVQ

CCCN(CCC)C1CCc2cccc(O)c2C1 (centres undefined)
inactive: outcome [1] | Potency [2] | outcome [3] | Potency [4] | outcome [5] | outcome [6] | max response [7] 13.2% | Potency [8]

CC(=O)c1c(O)c(C)c(O)c(Cc2c(O)c3c(c(C(=O)/C=C/c4ccccc4)c2O)OC(C)(C)C=C3)c1O
inactive: outcome [1] | Potency [2] | outcome [3] | Potency [4] | outcome [5] | outcome [6] | max response [7] 17.7% | Potency [8]
-0.946%: remaining parasite growth % (stronger effect = lower value) [9]
-2.57%: remaining proliferation (% of control), lower = more inhibition [11]
-0.827%: activity, percent of control [10]

CN1CCc2cc(O)cc3c2[C@H]1Cc1ccc(O)c(O)c1-3
inactive: outcome [1] | Potency [2] | outcome [3] | Potency [4] | outcome [5] | outcome [6] | max response [7] 32.9% | Potency [8]

N[C@@H](Cn1oc(=O)[nH]c1=O)C(=O)O
inactive: outcome [1] | Potency [2] | outcome [3] | Potency [4] | outcome [5] | outcome [6] | max response [7] 11.5% | Potency [8]

COc1ccc2c(c1O)-c1cccc3c1[C@@H](C2)N(C)CC3
inactive: outcome [1] | Potency [2] | outcome [3] | Potency [4] | outcome [5] | outcome [6] | max response [7] 27.6% | Potency [8]

CP(=O)(O)C1=CCNCC1
inactive: outcome [1] | Potency [2] | outcome [3] | Potency [4] | outcome [5] | outcome [6] | max response [7] 6.19% | Potency [8]

CN1CCC(c2c[nH]c3ccc(O)cc23)CC1
inactive: outcome [1] | Potency [2] | outcome [3] | Potency [4] | outcome [5] | outcome [6] | max response [7] 11.9% | Potency [8]

C[C@H](Cc1ccc2c(c1)OC(C(=O)O)(C(=O)O)O2)NC[C@H](O)c1cccc(Cl)c1
inactive: outcome [1] | Potency [2] | outcome [3] | Potency [4] | outcome [5] | outcome [6] | max response [7] 13.1% | Potency [8]

C[N+]1(C)C2CCC1CC(OC(=O)c1c[nH]c3ccccc13)C2 (centres undefined)
inactive: outcome [1] | Potency [2] | outcome [3] | Potency [4] | outcome [5] | outcome [6] | max response [7] -2.89% | Potency [8]

C[C@]12Cc3cn4c(nc3C=C1CCC1C2CC[C@@]2(C)[C@H]1CC[C@@]2(O)C#N)nc1ccccc14 (some centres undefined)
inactive: outcome [1] | outcome [3] | Potency [4] | outcome [5] | outcome [6] | Potency [8]

CN1C2CCC1CC(OC(c1ccccc1)c1ccccc1N)C2 (centres undefined)
inactive: outcome [1] | Potency [2] | outcome [3] | Potency [4] | outcome [5] | outcome [6] | max response [7] 17.7% | Potency [8]

O=[N+]([O-])/C=C/c1ccc2c(c1)OCO2
active: Potency [7] 1.58 µM
inactive: outcome [1] | Potency [2] | outcome [3] | Potency [4] | outcome [5] | outcome [6] | Potency [8]

C[C@H](N)CN1CCc2ccc(Br)cc21
inactive: outcome [1] | Potency [2] | outcome [3] | Potency [4] | outcome [5] | outcome [6] | Potency [8]
24.2%: activity, percent of control [10]
99.2%: remaining parasite growth % (stronger effect = lower value) [9]
active: Potency [7] 7.43 µM

CC(C)NP(=O)(NC(C)C)OP(=O)(NC(C)C)NC(C)C
inactive: outcome [1] | Potency [2] | outcome [3] | Potency [4] | outcome [5] | outcome [6] | max response [7] 7.64% | Potency [8]

C=CCN1CCC23c4c5ccc(O)c4O[C@H]2C(=O)CC[C@@]3(O)C1C5 (some centres undefined)
inactive: outcome [1] | Potency [2] | outcome [3] | Potency [4] | outcome [5] | outcome [6] | max response [7] 7.07% | Potency [8]

CC12NC(Cc3ccccc31)c1ccccc12 (centres undefined)
inactive: Potency [4] | outcome [5] | outcome [6] | max response [7] 3.88% | Potency [8]

Clc1ccc(N2CC3CCC(C2)N3)nn1
inactive: outcome [1] | Potency [2] | outcome [3] | Potency [4] | outcome [5] | outcome [6] | max response [7] 23.5% | Potency [8]

CCCN1CC[C@@H]2c3cc(O)ccc3CC[C@@H]21
inactive: outcome [1] | Potency [2] | outcome [3] | Potency [4] | outcome [5] | outcome [6] | max response [7] 20.4% | Potency [8]

NCCc1c[nH]c2ccc(C(N)=O)cc12
inactive: outcome [1] | Potency [2] | outcome [3] | Potency [4] | outcome [5] | outcome [6] | max response [7] 47.6% | Potency [8]

COc1ccc(OC)c(C(O)C(C)N)c1 (centres undefined)
inactive: outcome [1] | Potency [2] | outcome [3] | Potency [4] | outcome [5] | outcome [6] | max response [7] 11.7% | Potency [8]

C[C@H](N)Cc1cccc(C(F)(F)F)c1
inactive: outcome [1] | Potency [2] | outcome [3] | Potency [4] | outcome [5] | outcome [6] | max response [7] 11.9% | Potency [8]

Oc1ccc2c3c1O[C@H]1c4[nH]c5ccccc5c4C[C@@]4(O)C(C2)N(CC2CC2)CCC314 (some centres undefined)
28.3%: parasite growth remaining, % of DMSO control (lower = more inhibition) [13]
5.24%: growth, % of control [15]
inactive: Potency [4] | outcome [6] | Potency [8]
12.6%: parasite growth, % of control (lower = inhibition) [14]
5.78%: parasite growth, % of DMSO control [12]

C#CCN[C@H](C)Cc1ccccc1
inactive: outcome [1] | Potency [2] | outcome [3] | Potency [4] | outcome [5] | outcome [6] | max response [7] 19.2% | Potency [8]

O=[N+]([O-])c1cc(O)c(O)c([N+](=O)[O-])c1
inactive: outcome [1] | Potency [2] | outcome [3] | Potency [4] | outcome [5] | outcome [6] | max response [7] -6.67% | Potency [8]

COc1ccc2[nH]c3c(c2c1)CCNC3
inactive: outcome [1] | Potency [2] | outcome [3] | Potency [4] | outcome [5] | outcome [6] | max response [7] -9.37% | Potency [8]
